Calls of active or inactive are those of the source. Unless noted, no rule for the calls is given here.
What was measured:
[1] = test system: Wnt5a (protein binding on small-molecule microarray); assay: small molecules binding Wnt5a protein – biophysical, small-molecule microarray, 635/667 nm fluorescence, primary screen (AID 1142); settings: 635 nm fluorescence, higher = more signal;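 also: fluorescence read at 667 nm with signal to noise per printed feature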
[2] = ATP-based viability of Huh7 replicon cells – cell-based, CellTiter-Glo luminescence, basal, 48 h, cytotoxicity control for HCV replication inhibitor project, primary screen (AID 1143); settings: higher = more signal, called active from +8 up or from −8 down;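 also: Huh7 hepatoma cells carrying a hepatitis C replication reporter with no stimulus; test concentration not given here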
[3] = Pseudomonas biofilm growth suppression – PAO1 strain, BacTiter-Glo luminescence, LB-PBS, primary screen (AID 1144); settings: P. aeruginosa PAO1 biofilm, 12 h, higher = more signal
[4] = basal CRE-LacZ reporter activity in PC12 – cell-based, unstimulated, primary screen (AID 1145); settings: no forskolin, luminescence, 4.5 h, higher = more signal, called active from +8 up or from −8 down
[5] = forskolin-driven CRE-LacZ activity in PC12 – cell-based, CRE-LacZ reporter, forskolin-stimulated, primary screen (AID 1146); settings: luminescence, 4.5 h, higher = more signal, called active from +8 up or from −8 down;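 also: PC12 cells with 6xCRE LacZ reporter stimulated by forskolin 10 µM; beta-galactosidase reporter signal reflecting CREB driven transcription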
[6] = target: Streptavidin (Streptomyces avidinii) (UniProt P22629); assay: compounds binding control protein streptavidin – biophysical, small-molecule microarray, 635/667 nm fluorescence, artefact control for SMM compound annotation, primary screen (AID 1147); settings: higher = more signal;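 also: signal reflects streptavidin binding to arrayed compounds as a control protein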
[7] = probe aInhba binding on compound microarray – biochemical, small-molecule microarray, 635/667 nm fluorescence, primary screen (AID 1148); settings: higher = more signal;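 also: score merges 667nm spot fluorescence with signal-to-noise for antibody binding to printed compounds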
Torsin-1A (Homo sapiens) [8] = target: Torsin-1A (Homo sapiens) (UniProt O14656); assay: TOR1A wild-type binding on microarray – cell lysate, small-molecule microarray, lysate, 635/667 nm, primary screen (AID 1149); settings: COS7 hTOR1A-WT lysate, 635 nm fluorescence, higher = more signal
Torsin-1A (Homo sapiens) [9] = target: Torsin-1A (Homo sapiens) (UniProt O14656); assay: torsin A mutant lysate binding on microarrays – cell lysate, small-molecule microarray, COS7 lysate, 635/667 nm fluorescence, primary screen (AID 1150); settings: COS7 hTOR1A mutant lysate, 635 nm fluorescence, higher = more signal;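 also: score pools 667 nm emission and signal to noise measuring lysate protein binding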
[10] = test system: Sonic hedgehog protein (Shh); assay: Sonic hedgehog microarray binding compounds – biochemical, small-molecule microarray, 635/667 nm fluorescence, primary screen (AID 1151); settings: 635 nm fluorescence, higher = more signal;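 also: Shh protein binding to compounds spotted on small-molecule microarray slides; score combines spot fluorescence intensity with signal-to-noise across triplicate slides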

Sequence of Torsin-1A (Homo sapiens) (O14656 whole entry, looked up): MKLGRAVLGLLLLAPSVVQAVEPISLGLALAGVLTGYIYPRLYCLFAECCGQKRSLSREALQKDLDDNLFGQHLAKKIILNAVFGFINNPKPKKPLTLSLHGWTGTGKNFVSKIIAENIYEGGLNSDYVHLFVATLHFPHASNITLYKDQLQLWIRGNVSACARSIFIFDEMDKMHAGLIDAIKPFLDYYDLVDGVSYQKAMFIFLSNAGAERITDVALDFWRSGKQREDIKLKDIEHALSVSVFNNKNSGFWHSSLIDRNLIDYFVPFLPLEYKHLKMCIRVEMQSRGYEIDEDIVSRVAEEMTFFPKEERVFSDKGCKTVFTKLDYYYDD
Sequence of Streptavidin (Streptomyces avidinii) (P22629 whole entry, looked up): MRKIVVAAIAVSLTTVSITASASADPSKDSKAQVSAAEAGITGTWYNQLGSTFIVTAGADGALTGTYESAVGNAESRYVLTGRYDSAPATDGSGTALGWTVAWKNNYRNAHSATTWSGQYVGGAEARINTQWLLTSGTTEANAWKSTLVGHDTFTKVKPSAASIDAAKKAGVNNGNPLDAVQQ

Row | SMILES | composite z-score [1] | z-score [2] | z-score [3] | z-score [4] | z-score [5] | composite z-score [6] | composite z-score [7] | composite z-score (Torsin-1A (Homo sapiens) [8]) | composite z-score (Torsin-1A (Homo sapiens) [9]) | composite z-score [10]
1 | COCCOC(=O)N1C(=O)[C@@]2(c3cc(C#CCC(C(=O)OC)C(=O)OC)ccc31)[C@H](C(=O)NC[C@H](O)c1ccccc1)[C@H]1C(=O)O[C@H](c3ccccc3)[C@H](c3ccccc3)N1[C@@H]2c1ccc(O)cc1 | 0.247 | -1.1 (inactive) | -0.766 (inactive) | -0.191 (inactive) | -0.221 (inactive) | -0.003 | -0.0509 | -0.431 | 0.413 | 0.863
2 | CC1(C)C(=O)C(c2ccccc2)=C2CN3C(=O)N(CCc4ccccc4)C(=O)C3(Cc3ccc(C(F)(F)F)cc3)C=C21 (stereo not given) | 0.437 | -1.29 (inactive) | 0.332 (inactive) | -0.379 (inactive) | 0.866 (inactive) | 1.19 | 0.196 | -0.102 | 0.608 | -1.01
3 | C=CCNC(=O)[C@@H]1[C@H]2C(=O)O[C@H](c3ccccc3)[C@H](c3ccccc3)N2[C@H](c2ccc(O)cc2)[C@@]12C(=O)Nc1ccc(C#CCC(C(=O)OC)C(=O)OC)cc12 | 0.0513 | -5.09 (inactive) | -1.02 (inactive) | -0.608 (inactive) | -0.746 (inactive) | 0.138 | -0.018 | 0.131 | 1.76 | 0.8
4 | CO[C@H]1O[C@H](CO)[C@@H](OC(=O)Nc2ccc(C#N)cc2)[C@@H]2OC(=O)[C@H](Cc3cccc(Br)c3)C/C=C/C[C@@H](Cc3cccc(Br)c3)C(=O)O[C@@H]12 | 0.563 | -3.82 (inactive) | -1.36 (inactive) | -0.602 (inactive) | -0.404 (inactive) | 0.336 | -0.0327 | 0.185 | -0.163 | 1.34
5 | Cc1ccccc1C(O)C1C=CC2C(=O)NC(=O)C2N1Nc1ccc(Cl)cc1Cl (stereo not given) | -0.0864 | -0.702 (inactive) | -0.274 (inactive) | 1.01 (inactive) | -0.569 (inactive) | 0.878 | 0.319 | -0.192 | 0.244 | -0.232
6 | Cc1ccc(N2C(=O)c3ccccc3[C@](C)(C(=O)NCc3ccccc3)[C@@H]2c2ccc(CO)cc2)nc1 | 0.135 | -2.21 (inactive) | 0.493 (inactive) | 0.351 (inactive) | -1.32 (inactive) | 0.0831 | 0.0561 | 0.197 | 0.185 | 0.547
7 | CN(C)CCCCCCNC(=O)[C@@H]1C[C@@H]2C(=O)N[C@@H](CCCCN)C(=O)N2[C@@H]1c1ccc(O)cc1 | 1.95 | -1.9 (inactive) | -1.3 (inactive) | -1.08 (inactive) | -0.643 (inactive) | 2.97 | 1.93 | 3.46 | 3.21 | 1.88
8 | O=C1N[C@@H](Cc2ccccc2)C(=O)N2[C@@H]1C[C@@H](C(=O)O)[C@H]2c1ccc(O)cc1 | 0.391 | -0.477 (inactive) | 0.106 (inactive) | 0.692 (inactive) | -0.789 (inactive) | 0.0885 | 0.25 | 0.574 | 0.533 | 2.02
9 | Nc1cc(Br)ccc1C(=O)O | 0.0415 | 0.389 (inactive) | 0.0538 (inactive) | 0.209 (inactive) | -0.929 (inactive) | 0.689 | -0.0719 | 0.136 | 0.474 | 0.0009
10 | O=C1OCCC=C[C@H]2OC34C=CCN(c5ccc(Cl)cc5)C(=O)[C@H]3N(CCCCCCO)C(=O)[C@@H]4C12 (stereo not given in full) | -0.365 | -0.352 (inactive) | 0.358 (inactive) | 0.0645 (inactive) | -1.34 (inactive) | -0.985 | 0.0333 | 0.132 | -0.175 | -0.341
11 | C=CCN1C(=O)[C@@]2(O[C@@H](CCO)[C@H]([Si](C)(C)c3ccc(OC)cc3)[C@H]2C)c2cc(N3CCOC3=O)ccc21 | -0.0317 | -7.42 (inactive) | -0.202 (inactive) | 6.34 (inactive) | -3.56 (inactive) | 0.0828 | -0.0695 | -0.0921 | 0.543 | -0.285
12 | CC(C)N1CC=CC23O[C@@H]4/C=C\CCCOC(=O)C4[C@H]2C(=O)N(CCCCCCO)[C@@H]3C1=O (stereo not given in full) | -0.0379 | 0.0722 (inactive) | -0.0303 (inactive) | -0.48 (inactive) | -1.02 (inactive) | -1.13 | -0.205 | -0.14 | 0.55 | -0.0836
13 | CCOC(=O)C[C@H]1[C@H](OC(=O)c2cc3ccccc3oc2=O)[C@@H](NC(=O)c2ccc3ccccc3c2)c2cc(OCCCO)ccc2N1C(=O)Cc1ccc(OC)cc1 | 0.174 | -0.361 (inactive) | -0.784 (inactive) | 0.402 (inactive) | -0.931 (inactive) | 1 | -0.231 | 0.462 | 0.746 | 0.47
14 | CCCCNC(=O)c1ccc(C#C[Si](C(C)C)(C(C)C)C(C)C)c(OC(C)=O)c1 | 0.268 | -0.915 (inactive) | -0.084 (inactive) | 0.223 (inactive) | 0.184 (inactive) | 1.04 | -0.187 | 0.598 | 0.216 | 1.74
15 | COc1ccc(C#Cc2ccc3c(c2)[C@]2(C(=O)N3)[C@H](C(=O)N3CCCCCCC3)[C@H]3C(=O)O[C@H](c4ccccc4)[C@H](c4ccccc4)N3[C@@H]2c2ccc(O)cc2)cc1 | 0.696 | -0.71 (inactive) | -0.768 (inactive) | 0.0653 (inactive) | -0.202 (inactive) | 0.627 | 0.939 | 0.589 | 1.42 | 1.6
16 | C=C[C@@H](C)[C@H](O)c1ccc(OCCO)cc1 | -0.872 | -0.104 (inactive) | -0.307 (inactive) | 0.166 (inactive) | -0.049 (inactive) | -1.83 | -0.263 | -3.14 | -1.86 | -0.509
17 | COc1cccc(/C=C(\C#N)C(=O)Nc2c(C)n(C)n(-c3ccccc3)c2=O)c1 | 0.152 | -2.45 (inactive) | -1.47 (inactive) | -0.788 (inactive) | -0.821 (inactive) | 0.841 | -0.206 | 0.217 | 0.285 | 0.241
18 | COc1ccc([Si](C)(C)[C@@H]2[C@@H](CCn3cc([C@H](O)c4ccccc4)nn3)O[C@]3(C(=O)N(Cc4cccc(N5C(=O)c6cccc7cccc5c67)c4)c4ccccc43)[C@H]2C)cc1 | -0.537 | -3.34 (inactive) | 0.692 (inactive) | 0.0031 (inactive) | 0.471 (inactive) | -0.0465 | -0.0963 | -1.06 | -0.526 | 0.454
19 | COc1ccc([Si](C)(C)[C@@H]2[C@@H](CCn3cc([C@H](O)c4ccccc4)nn3)O[C@]3(C(=O)N(c4ccccc4)c4ccccc43)[C@H]2C)cc1 | -0.0872 | -6.24 (inactive) | 0.506 (inactive) | 1.6 (inactive) | -0.897 (inactive) | -0.238 | -0.22 | 0.511 | 0.283 | 0.618
20 | C=C(CCCC)/C(=C/C[C@H](OC(C)=O)c1ccc(OCCO)cc1)c1cc(C(=O)OC)ccc1OC | 0.613 | -1.03 (inactive) | -0.8 (inactive) | 8.05 (active) | -0.499 (inactive) | 0.156 | 0.0363 | -0.453 | 0.886 | 0.803
21 | CCOC(=O)C1=C[C@@H](C(C)(C)C)N(S(=O)(=O)c2ccc(C)cc2)[C@H]1c1cccc(Cl)c1 | 0.37 | -4.84 (inactive) | 1.52 (inactive) | 0.0798 (inactive) | -0.651 (inactive) | 1.37 | 0.18 | 0.224 | 0.695 | 0.163
22 | CN1C(=O)C2C=CC(C(O)c3ccc(I)cc3)N(Nc3ccccc3)C2C1=O (stereo not given) | 0.377 | 0.134 (inactive) | -0.507 (inactive) | 1.77 (inactive) | 1.34 (inactive) | 1.76 | -0.0209 | 0.338 | 0.696 | -0.0996
23 | C=CCC(OC(C)=O)[C@@H]1[C@@H](N(Cc2ccc(-c3cccc(C(F)(F)F)c3)o2)C(=O)c2ccc(C)cc2)c2cc(OCCCO)ccc2N1C(=O)Cc1ccc(OC)cc1 (stereo not given in full) | 0.058 | -0.159 (inactive) | -0.853 (inactive) | -0.477 (inactive) | 0.514 (inactive) | -0.109 | -0.128 | -0.425 | 0.197 | 1.53
24 | O=c1cccc(-c2ccc(F)cc2)o1 | 0.0405 | 0.0779 (inactive) | -0.291 (inactive) | -0.433 (inactive) | 1.01 (inactive) | 0.386 | 0.179 | 0.309 | 0.0586 | 0.559
25 | COC(=O)C(CC#Cc1ccc2c(c1)[C@]1(C(=O)N2)[C@H](c2ccc(OCCO)cc2)N2[C@H](c3ccccc3)[C@H](c3ccccc3)OC(=O)[C@H]2[C@@H]1C(=O)N1CCN(c2ncccn2)CC1)C(=O)OC | 0.419 | -0.339 (inactive) | -0.961 (inactive) | -0.554 (inactive) | 1.27 (inactive) | 0.862 | 0.306 | 0.272 | 0.666 | 1.2
26 | O=C1C2C=CC(C(O)c3cc(C(F)(F)F)cc(C(F)(F)F)c3)N(Nc3ccccc3F)C2C(=O)N1c1ccccc1 (stereo not given) | 0.17 | -3.68 (inactive) | -0.476 (inactive) | 0.626 (inactive) | -0.0442 (inactive) | 0.714 | 0.385 | -0.0067 | 0.379 | -0.685
27 | O=C1O[C@H](c2ccccc2)[C@H](c2ccccc2)N2[C@H]1[C@@H](C(=O)Nc1nc3ccccc3s1)[C@]1(C(=O)Nc3ccc(C#CC4=CCCCC4)cc31)[C@H]2c1ccc(O)cc1 | 0.357 | -4.09 (inactive) | -0.922 (inactive) | -0.671 (inactive) | 0.0225 (inactive) | 1.24 | -0.103 | -0.253 | 0.335 | 1
28 | COCCOC(=O)N1C(=O)[C@@]2(c3cc(C#CCCO)ccc31)[C@H](c1ccccc1OCCO)N1[C@H](c3ccccc3)[C@H](c3ccccc3)OC(=O)[C@H]1[C@@H]2C(=O)N1CCCCCCC1 | 0.405 | -3.64 (inactive) | -1.29 (inactive) | -1.15 (inactive) | 0.481 (inactive) | 1.31 | 1.45 | 1.22 | 0.34 | 1.97
29 | Cc1ccc([C@H]2C(C(=O)O)=C[C@@H](C(C)(C)C)N2S(=O)(=O)c2ccc(C)cc2)cc1 | 0.285 | -0.117 (inactive) | 0.62 (inactive) | -0.312 (inactive) | 0.134 (inactive) | 1.54 | 0.271 | 0.0948 | 0.465 | 0.347

Reference: PubChem BioAssay
